This is an account of results in PubChem BioAssay (NCATS).

The structures appear in SMILES notation. Results filed as inconclusive are left out. Entries that show only a call come without a potency. Active and inactive are the calls of the source. Calls follow the shape of the full dose curve.

The test is described as follows: A High-Content qHTS Against Drug Library for the Identification of Small Molecules that Inhibit DYT1 Early Onset Primary Dystonia-Associated Cell Pathology (AID 1645839). As to conditions: HEK293 Flp-In EGFP-delE TorsinA, punctate imaging, 48 h; series mostly up to 46.1 µM. The method, boiled down: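 Readout: %pathology, the punctate EGFP-TorsinA distribution from imaging, as the primary channel and cell count as the toxicity counterscreen. HEK293 Flp-In cells expressing delE TorsinA were induced with tetracycline and treated with compound for 48 h.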
Take `C[C@]12CCC(=O)C=C1CC[C@@H]1[C@@H]2[C@@H](O)C[C@@]2(C)[C@H]1CC[C@]2(O)C(=O)CO`: the Potency result is “inactive”.
Turning to `O=C(O)COCCN1CCN(C(c2ccccc2)c2ccc(Cl)cc2)CC1` (stereo not drawn), the Potency entry was “inactive”.
Next, `CCN(CC)CCCC(C)Nc1ccnc2cc(Cl)ccc12` (stereo not drawn): “inactive”; `Cn1cnc2c(F)c(Nc3ccc(Br)cc3Cl)c(C(=O)NOCCO)cc21`: “inactive”; `COc1ccc2nc(S(=O)Cc3ncc(C)c(OC)c3C)[nH]c2c1` (stereo not drawn): “inactive”.
Next, `Nc1nc2c(ncn2COCCO)c(=O)[nH]1`: “inactive”.
Next, `CCCc1nn(C)c2c(=O)[nH]c(-c3cc(S(=O)(=O)N4CCN(C)CC4)ccc3OCC)nc12`: “inactive”; `CNC[C@H](O)c1cccc(O)c1`: “inactive”.
Consider `Cc1cn[nH]c1`, for which the Potency entry is “inactive”.
In the case of `Cc1cnc(NC(=O)C2=C(O)c3ccccc3S(=O)(=O)N2C)s1` it was “inactive”; in that of `O=C1CCC(N2C(=O)c3ccccc3C2=O)C(=O)N1` (stereo not drawn), “inactive”; in that of `CC(C)(C)NCC(O)c1ccc(O)c(CO)c1` (stereo not drawn), “inactive”.
With `Cc1ccc(N(CC2=NCCN2)c2cccc(O)c2)cc1`, the Potency entry is “inactive”.
For `CC(c1cc2ccccc2s1)N(O)C(N)=O` (stereo not drawn), the Potency result is “inactive”.
In the case of `CCn1cc(C(=O)O)c(=O)c2cc(F)c(N3CCNC(C)C3)c(F)c21` (stereo not drawn) it was “inactive”.
In the case of `CCc1ccc(CCOc2ccc(CC3SC(=O)NC3=O)cc2)nc1` (stereo not drawn), the Potency entry is “inactive”.
For `C#Cc1cccc(Nc2ncnc3cc(OCCOC)c(OCCOC)cc23)c1`, the Potency result is “inactive”.
In the case of `NC(=O)c1cnccn1` it was “inactive”.
